# Source: PubChem BioAssay (EPA / NIEHS)
# Where “and” joins values, the source holds several entries; their conditions need not be identical. Equal values may be shown once. Records with an inconclusive call do not appear. The source holds several records for some structures; these can differ, active in one and inactive in another. Calls of active or inactive are those of the source. How the source made its calls, unless noted: active means hit-call score of the fitted dose curve at least 0.9, where 1 is the maximum; inconclusive means response in the unintended direction; inactive means score below 0.9.
# Assays:
# [1] = target: Estrogen receptor (Homo sapiens) (UniProt P03372); assay: CCTE_Deisenroth_AIME_384WELL_LUC_Active: CCTE's 384-well Estrogen Receptor Transactivation Assay with AIME metabolic competence (ERTA luciferase; metabolism positive), Deisenroth Lab (AID 2284030)
# Chain of Estrogen receptor (Homo sapiens) (P03372 whole entry, looked up): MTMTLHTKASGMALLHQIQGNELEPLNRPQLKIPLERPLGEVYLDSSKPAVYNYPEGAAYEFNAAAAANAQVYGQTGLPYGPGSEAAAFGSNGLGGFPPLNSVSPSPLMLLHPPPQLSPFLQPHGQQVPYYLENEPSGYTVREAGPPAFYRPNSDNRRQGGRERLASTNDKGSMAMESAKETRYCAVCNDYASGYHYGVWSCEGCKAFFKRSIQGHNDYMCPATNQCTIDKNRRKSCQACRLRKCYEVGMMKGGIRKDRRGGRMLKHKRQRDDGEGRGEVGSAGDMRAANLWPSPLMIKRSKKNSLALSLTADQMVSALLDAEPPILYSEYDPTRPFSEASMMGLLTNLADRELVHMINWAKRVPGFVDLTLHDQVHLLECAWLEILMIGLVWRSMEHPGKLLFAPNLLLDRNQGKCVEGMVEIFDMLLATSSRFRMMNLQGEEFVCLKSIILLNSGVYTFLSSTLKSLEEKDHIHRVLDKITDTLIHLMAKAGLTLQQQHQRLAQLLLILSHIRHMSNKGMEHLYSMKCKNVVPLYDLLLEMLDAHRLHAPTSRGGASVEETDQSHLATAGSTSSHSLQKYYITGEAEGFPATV
# Method in brief: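 Chemicals (10-point, 0.002-200 uM) were first incubated 2 hours with alginate-immobilized induced male Sprague Dawley rat liver S9. The conditioned medium was then applied to VM7Luc4E2 cells for 24 hours, with ER luciferase induction read by luminescence relative to 17beta-estradiol.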
# [2] = CCTE_Shafer_MEA_dev_firing_rate_mean: CCTE's Neural Network Formation Assay for Mean Firing Rate, Shafer Lab (AID 2284031; active means hit-call score of the fitted dose curve at least 0.9, where 1 is the maximum; inactive means score below 0.9;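 on AC50: curve fitted for loss of firing so AC50 reflects decreased mean firing rate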)
# Method in brief: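 Read-out: spike count/recording length, averaged over active electrodes, then AUC across days 5, 7, 9, 12. Rat cortical cultures on MEA; continuous 12-day exposure, media and treatment renewed DIV 5, 9; DMSO baseline.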
# [3] = CCTE_Shafer_MEA_dev_per_burst_spike_percent: CCTE's Neural Network Formation Assay for Percent of Spikes in a Burst, Shafer Lab (AID 2284032; active means hit-call score of the fitted dose curve at least 0.9, where 1 is the maximum; inactive means score below 0.9;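 on AC50: fitted as a decrease in burst spike percentage below DMSO baseline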)
# Method in brief: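 Value is trapezoidal AUC over recordings on days 5, 7, 9 and 12 of the well-mean fraction of spikes falling in single-electrode bursts; rat cortical cultures exposed continuously from plating, treatment renewed DIV 5 and 9, fitted downward against DMSO.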
# [4] = CCTE_Deisenroth_AIME_384WELL_CTox_Active: Cytotoxicity Assessment (CTOX) in CCTE's 384-well Estrogen Receptor Transactivation Assay with AIME metabolic competence (metabolism positive), Deisenroth Lab (AID 2284037);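 further: chemicals first conditioned 2 h by alginate-bound induced rat liver S9 before cells; activity means signal loss indicating cell death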
# Method in brief: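 VM7Luc4E2 breast cells received medium pre-incubated 2 h with chemical over alginate microspheres holding induced male Sprague Dawley rat liver S9; viability read 24 h later by protease-substrate fluorescence. Loss of signal, bidirectional fit, 0.002–200 uM.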
# [5] = CCTE_Deisenroth_AIME_384WELL_CTox_Inactive: Cytotoxicity Assessment (CTOX) in CCTE's 384-well Estrogen Receptor Transactivation Assay without AIME metabolic competence (metabolism negative), Deisenroth Lab (AID 2284039);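 further: cell viability via live-cell protease substrate cleaved to fluorescent probe; cells exposed 24 h to medium preincubated 2 h with alginate-water beads without S9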
# Method in brief: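 Metabolism-negative arm: chemicals (10-point, 0.002 - 200 uM) preincubated 2 h with alginate-water lids, medium moved onto VM7Luc4E2 cells for 24 h. Fluorescent live-cell protease readout; bidirectional curve fit.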
# [6] = CCTE_Shafer_MEA_dev_active_electrodes_number: CCTE's Neural Network Formation Assay for Number of Active Electrodes, Shafer Lab (AID 2284040);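 on AC50: potency for loss of active electrodes versus DMSO so lower counts are hits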
# Method in brief: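 Developing rat cortical networks on MEAs, exposed DIV 0–12. Value is the AUC of active-electrode counts (≥5 spikes/min) from days 5, 7, 9, 12, relative to DMSO.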
# [7] = target: Estrogen receptor (Homo sapiens) (UniProt P03372); assay: CCTE_Deisenroth_AIME_384WELL_LUC_Shift: CCTE's 384-well Estrogen Receptor Transactivation Assay with AIME metabolic competence data shift (ERTA luciferase; difference in metabolism positive and negative), Deisenroth Lab (AID 2284041; active means hit-call score of the fitted dose curve at least 0.9, where 1 is the maximum; inactive means score below 0.9;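 further: shift is response with S9 minus without S9 so positive means metabolism raised ER signal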)
# Method in brief: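 Here, parent compounds undergo 2 h phase I metabolism by PB/BNF-induced rat S9 before 24 h transactivation in VM7Luc4E2 cells; the curve models S9-positive minus S9-negative response over a 10-point series.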
# [8] = CCTE_Shafer_MEA_dev_burst_rate: CCTE's Neural Network Formation Assay for Burst Rate, Shafer Lab (AID 2284042; active means hit-call score of the fitted dose curve at least 0.9, where 1 is the maximum; inactive means score below 0.9;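 on AC50: potency for loss of burst rate below DMSO control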)
# Method in brief: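 Cells plated, treated day 0; recorded DIV 5, 7, 9, 12; fed and re-treated DIV 5, 9. Endpoint: bursts per recording time, active-electrode well mean, trapezoidal AUC, fitted in decreasing direction against DMSO baseline.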
# [9] = CCTE_Shafer_MEA_dev_bursting_electrodes_number: CCTE's Neural Network Formation Assay for Number of Bursting Electrodes, Shafer Lab (AID 2284043);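 on AC50: potency is for loss of bursting electrodes relative to DMSO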
# Method in brief: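 Counted: electrodes with burst rate ≥1 per 2 min in each well. Cells: primary rat cortex, 1.5 x 10^5/well, on 16-electrode MEA wells. Exposure: DIV 0–12, compound renewed DIV 5 and 9. Recording days 5, 7, 9, 12; AUC vs DMSO baseline.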
# [10] = CCTE_Shafer_MEA_dev_per_burst_interspike_interval: CCTE's Neural Network Formation Assay for Burst Interspike Interval, Shafer Lab (AID 2284044; active means hit-call score of the fitted dose curve at least 0.9, where 1 is the maximum; inactive means score below 0.9;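 on AC50: potency for a decrease of within-burst interspike interval below DMSO level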)
# Method in brief: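 Primary rat cortical neurons on 48-well MEA plates, exposed from day 0 through day 12, treatment renewed at DIV 5 and 9. Within-burst interspike interval recorded days 5, 7, 9, 12, well-averaged, summarised as AUC; negative fit versus DMSO.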
smiles,measurement,setting,value
CN1CCC[C@H]1c1cccnc1,outcome,[1],inactive
same,outcome,[2],inactive
same,outcome,[3],inactive
same,outcome,[4],inactive
same,outcome,[5],inactive
same,outcome,[6],inactive
same,outcome,[7],inactive
same,outcome,[8],inactive
same,outcome,[9],inactive
same,outcome,[10],inactive
CCCCCCCCCCCCN1CCCC1=O,AC50,[4],100 µM (active)
same,AC50,[5],57.1 µM (active)
same,outcome,[7],inactive
Oc1cc2ccccc2c2ccccc12,AC50,[4],19 µM (active)
same,AC50,[5],10.3 µM (active)
same,outcome,[7],inactive
COC(=O)CCCCC(=O)OC,outcome,[1],inactive
same,outcome,[7],inactive
CC#C[C@]1(O)CC[C@H]2[C@@H]3CCC4=CC(=O)CCC4=C3[C@@H](c3ccc(N(C)C)cc3)C[C@@]21C,outcome,[1],inactive
same,AC50,[2],8.04 µM (active)
same,outcome,[2],inactive
same,AC50,[3],6.81 µM (active) and 22.9 µM (active)
same,outcome,[4],inactive
same,outcome,[5],inactive
same,AC50,[6],4.73 µM (active) and 17.8 µM (active)
same,outcome,[7],inactive
same,AC50,[8],5.1 µM (active)
same,outcome,[8],inactive
same,AC50,[9],2.8 µM (active) and 15 µM (active)
same,AC50,[10],4.01 µM (active) and 5.66 µM (active)
CCN(CC)CCNc1ccc(CNC=O)c2sc3ccc(OC)cc3c(=O)c12,AC50,[4],130 µM (active)
same,AC50,[5],120 µM (active)
same,AC50,[7],5.72 µM (active)
CC1=C(/C=C/C(C)=C/C=C/C(C)=C/C(=O)O)C(C)(C)CCC1,AC50,[2],2.98 µM (active)
same,AC50,[3],19.6 µM (active)
same,AC50,[6],15 µM (active)
same,AC50,[8],4.01 µM (active)
same,outcome,[10],inactive
CCCCC(CC)COC(=O)CCCCC(=O)OCc1ccccc1 (configuration not stated),outcome,[1],inactive
same,outcome,[4],inactive
same,outcome,[7],inactive
CC(O)CO (configuration not stated),outcome,[2],inactive
same,outcome,[3],inactive
same,outcome,[6],inactive
same,outcome,[8],inactive
same,outcome,[9],inactive
same,outcome,[10],inactive
OCCC(F)(F)C(F)(F)C(F)(F)C(F)(F)C(F)(F)C(F)(F)F,outcome,[1],inactive
same,outcome,[2],inactive
same,outcome,[3],inactive
same,outcome,[4],inactive
same,outcome,[5],inactive
same,outcome,[6],inactive
same,outcome,[7],inactive
same,outcome,[8],inactive
same,outcome,[9],inactive
same,outcome,[10],inactive
CCCCCCC(=O)O,outcome,[1],inactive
same,outcome,[7],inactive
CCCCCCCC(=O)O,outcome,[4],inactive
same,outcome,[5],inactive
same,AC50,[7],42.1 µM (active)
Cc1ccc(S(=O)(=O)O)c(C)c1,outcome,[1],inactive
same,outcome,[4],inactive
same,outcome,[5],inactive
same,outcome,[7],inactive
C[C@@H]1C[C@H]2[C@@H]3CCC4=CC(=O)C=C[C@]4(C)[C@@]3(F)[C@@H](O)C[C@]2(C)[C@@]1(O)C(=O)COP(=O)(O)O,outcome,[4],inactive
same,outcome,[7],inactive
COc1ccc([N+](=O)[O-])cc1N,AC50,[4],100 µM (active)
same,AC50,[5],100 µM (active)
same,outcome,[7],inactive
c1ccc2c(c1)Cc1ccccc1-2,outcome,[2],inactive
same,outcome,[3],inactive
same,outcome,[6],inactive
same,outcome,[8],inactive
same,outcome,[9],inactive
same,outcome,[10],inactive
O=C(O)c1ccccc1C(c1ccc(O)cc1)c1ccc(O)cc1,AC50,[1],123 µM (active)
same,outcome,[4],inactive
same,outcome,[5],inactive
same,AC50,[7],126 µM (active)
c1ccc2c(c1)ccc1ccccc12,outcome,[2],inactive
same,outcome,[3],inactive
same,outcome,[6],inactive
same,outcome,[8],inactive
same,outcome,[9],inactive
same,outcome,[10],inactive
OC1CCCCC1,outcome,[1],inactive
same,outcome,[4],inactive
same,outcome,[5],inactive
same,outcome,[7],inactive
CCCCCCCCCCCCCCCS(=O)(=O)Oc1ccccc1,AC50,[1],19.5 µM (active)
same,outcome,[5],inactive
same,outcome,[7],inactive
c1ccc2cc3c(ccc4ccccc43)cc2c1,AC50,[1],53.8 µM (active)
same,outcome,[2],inactive
same,outcome,[3],inactive
same,outcome,[5],inactive
same,outcome,[6],inactive
same,AC50,[7],64.2 µM (active)
same,outcome,[8],inactive
same,outcome,[9],inactive
same,outcome,[10],inactive
N#C[C@@H]1CC(F)(F)CN1C(=O)CNC1CC2CCC(C1)N2c1ncccn1 (some centres not stated),outcome,[1],inactive
same,outcome,[4],inactive
same,outcome,[5],inactive
same,outcome,[7],inactive
CCCCOCCO,outcome,[1],inactive
same,outcome,[5],inactive
same,outcome,[7],inactive
C=C(C)C(=O)OCCC(F)(F)C(F)(F)C(F)(F)C(F)(F)C(F)(F)C(F)(F)F,outcome,[2],inactive
same,outcome,[3],inactive
same,outcome,[6],inactive
same,outcome,[8],inactive
same,outcome,[9],inactive
same,outcome,[10],inactive
COCC(C)OCC(C)O (configuration not stated),outcome,[1],inactive
same,outcome,[4],inactive
same,outcome,[7],inactive
OCCC(F)(F)C(F)(F)C(F)(F)C(F)(F)C(F)(F)C(F)(F)C(F)(F)C(F)(F)F,outcome,[1],inactive
same,outcome,[2],inactive
same,outcome,[3],inactive
same,outcome,[6],inactive
same,outcome,[7],inactive
same,outcome,[8],inactive
same,AC50,[9],26 µM (active)
same,outcome,[10],inactive
ClC1=C(Cl)C(Cl)(Cl)C(Cl)=C1Cl,outcome,[1],inactive
same,outcome,[4],inactive
same,outcome,[7],inactive
CC(C)(C)c1ccc(O)c(C(C)(C)C)c1,AC50,[4],171 µM (active)
same,AC50,[5],179 µM (active)
same,AC50,[7],77.6 µM (active)
CCCCCCCCC(=O)O,outcome,[1],inactive
same,outcome,[4],inactive
same,outcome,[5],inactive
same,outcome,[7],inactive
